In ChEMBL document CHEMBL3988442, “University of Dundee, Small-Polar-MMV Screening Library” (2021) one finds Percent Effect data, which are given here for eleven compounds.

What all share (design): scale not given: direction of the effect not stated beside the values
In experiment [1] the target is Protein translocase subunit SecA (Escherichia coli (strain K12)) (UniProt P10408). Nature of the experiment: Assay to Identify E. coli SecA ATPase Inhibitors. The experiment is classed as functional. The settings on record: 30 µM.
Sequence of Protein translocase subunit SecA (Escherichia coli (strain K12)) (P10408 whole entry): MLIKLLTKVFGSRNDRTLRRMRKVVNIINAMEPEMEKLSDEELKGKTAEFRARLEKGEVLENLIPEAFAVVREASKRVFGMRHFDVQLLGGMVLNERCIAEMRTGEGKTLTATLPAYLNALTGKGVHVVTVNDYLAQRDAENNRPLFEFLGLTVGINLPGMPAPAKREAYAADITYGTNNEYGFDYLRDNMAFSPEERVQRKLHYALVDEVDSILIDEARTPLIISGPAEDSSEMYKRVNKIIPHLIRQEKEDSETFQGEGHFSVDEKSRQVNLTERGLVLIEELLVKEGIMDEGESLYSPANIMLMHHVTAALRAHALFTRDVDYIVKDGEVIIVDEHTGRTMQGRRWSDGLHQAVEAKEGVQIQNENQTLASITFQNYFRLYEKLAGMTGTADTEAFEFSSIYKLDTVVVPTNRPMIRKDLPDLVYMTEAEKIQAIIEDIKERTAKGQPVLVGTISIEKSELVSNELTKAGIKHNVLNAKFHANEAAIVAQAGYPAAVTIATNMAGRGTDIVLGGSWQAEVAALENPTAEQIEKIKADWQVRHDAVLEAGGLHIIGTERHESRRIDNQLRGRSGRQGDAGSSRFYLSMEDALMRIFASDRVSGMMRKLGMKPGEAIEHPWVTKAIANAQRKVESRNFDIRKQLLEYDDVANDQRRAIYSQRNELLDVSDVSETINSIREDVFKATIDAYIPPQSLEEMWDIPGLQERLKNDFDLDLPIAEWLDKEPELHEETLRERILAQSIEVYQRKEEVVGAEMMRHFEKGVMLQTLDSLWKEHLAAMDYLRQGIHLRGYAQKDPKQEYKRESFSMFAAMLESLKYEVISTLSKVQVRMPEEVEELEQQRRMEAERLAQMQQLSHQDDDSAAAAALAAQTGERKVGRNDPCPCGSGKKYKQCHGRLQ
Experiment [2] addresses T1, Ubiquitin-activating enzyme e1, putative (Leishmania donovani (strain BPK282A1)) (UniProt E9BSI1).
T1 sequence (whole entry): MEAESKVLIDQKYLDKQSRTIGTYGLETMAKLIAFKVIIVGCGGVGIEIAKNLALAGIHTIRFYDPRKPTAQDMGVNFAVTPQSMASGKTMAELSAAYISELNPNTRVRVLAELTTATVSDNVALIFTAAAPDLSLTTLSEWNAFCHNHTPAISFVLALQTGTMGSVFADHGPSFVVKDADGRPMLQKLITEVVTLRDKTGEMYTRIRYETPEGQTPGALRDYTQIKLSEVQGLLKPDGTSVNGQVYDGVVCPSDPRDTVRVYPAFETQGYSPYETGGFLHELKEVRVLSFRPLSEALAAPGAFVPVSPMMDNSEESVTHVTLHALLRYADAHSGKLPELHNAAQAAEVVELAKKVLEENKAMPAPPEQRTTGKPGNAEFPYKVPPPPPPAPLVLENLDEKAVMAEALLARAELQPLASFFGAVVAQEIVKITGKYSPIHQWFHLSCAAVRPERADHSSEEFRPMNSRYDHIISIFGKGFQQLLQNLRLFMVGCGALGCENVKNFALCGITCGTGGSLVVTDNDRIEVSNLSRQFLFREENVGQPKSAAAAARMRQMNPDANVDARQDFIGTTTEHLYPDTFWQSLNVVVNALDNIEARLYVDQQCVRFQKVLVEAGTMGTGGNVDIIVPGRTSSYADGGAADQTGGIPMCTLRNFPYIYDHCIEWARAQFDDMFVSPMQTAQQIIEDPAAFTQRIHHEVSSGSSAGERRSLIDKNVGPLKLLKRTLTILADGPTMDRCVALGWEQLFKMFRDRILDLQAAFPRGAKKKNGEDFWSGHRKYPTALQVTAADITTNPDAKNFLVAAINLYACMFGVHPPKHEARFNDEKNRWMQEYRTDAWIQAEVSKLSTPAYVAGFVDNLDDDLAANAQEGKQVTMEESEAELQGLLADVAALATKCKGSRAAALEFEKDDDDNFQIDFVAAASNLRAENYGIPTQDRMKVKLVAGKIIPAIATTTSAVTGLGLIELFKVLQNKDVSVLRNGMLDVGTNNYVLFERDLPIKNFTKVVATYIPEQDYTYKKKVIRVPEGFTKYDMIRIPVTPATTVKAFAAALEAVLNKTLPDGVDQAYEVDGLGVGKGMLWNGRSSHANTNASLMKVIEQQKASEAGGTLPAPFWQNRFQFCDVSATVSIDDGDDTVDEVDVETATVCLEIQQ
Nature of the experiment: Leishmania donovani Ubiquitin Activating Enzyme (LdE1). The experiment is classed as functional. The note with it: 30 µM.

Experiment [3] addresses AMP-activated protein kinase, AMPK (Homo sapiens) (UniProt P54646+O43741+P54619+Q9UGJ0+Q9Y478+Q13131+Q9UGI9). Description: AMP-dependent Kinase enzyme assay. An in vitro enzyme assay that detects ADP turnover that is directly proportional to AMPK activity. This uses naive AMPK that is activated during the assay with MK-8722. It is filed as functional. The note with it: 30 µM.

The target in experiment [4] is Sialic acid-binding Ig-like lectin 9 (Homo sapiens) (UniProt Q9Y336). Description: Hs-Siglec9 ALPHAscreen SOP 20170721. The note with it: 10 µM. A general note: Alpha assays give light when donor and acceptor beads are brought close together.
Sequence of Sialic acid-binding Ig-like lectin 9 (Homo sapiens) (Q9Y336 whole entry): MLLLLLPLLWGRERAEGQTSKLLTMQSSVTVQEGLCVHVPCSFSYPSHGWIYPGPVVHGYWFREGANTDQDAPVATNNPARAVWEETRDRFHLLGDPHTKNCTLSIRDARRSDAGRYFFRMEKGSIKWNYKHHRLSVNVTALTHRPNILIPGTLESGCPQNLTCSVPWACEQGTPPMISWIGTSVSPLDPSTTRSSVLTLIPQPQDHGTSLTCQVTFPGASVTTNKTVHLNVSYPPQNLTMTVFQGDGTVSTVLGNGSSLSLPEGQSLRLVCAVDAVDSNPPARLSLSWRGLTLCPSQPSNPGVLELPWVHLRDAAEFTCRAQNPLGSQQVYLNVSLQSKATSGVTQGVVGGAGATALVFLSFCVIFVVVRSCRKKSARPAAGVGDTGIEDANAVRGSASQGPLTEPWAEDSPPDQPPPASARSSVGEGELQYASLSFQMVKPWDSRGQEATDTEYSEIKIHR
Another experiment relates to Trypanosoma cruzi. Nature of the experiment: Trypanosoma cruzi phosphomannomutase and mannose-1-phosphate guanylyltransferase assay. It is filed as functional. The settings on record: 10 µM.
Experiment [5] concerns the target T2, Arginase-2, mitochondrial (Homo sapiens) (UniProt P78540).
T2 sequence (whole entry): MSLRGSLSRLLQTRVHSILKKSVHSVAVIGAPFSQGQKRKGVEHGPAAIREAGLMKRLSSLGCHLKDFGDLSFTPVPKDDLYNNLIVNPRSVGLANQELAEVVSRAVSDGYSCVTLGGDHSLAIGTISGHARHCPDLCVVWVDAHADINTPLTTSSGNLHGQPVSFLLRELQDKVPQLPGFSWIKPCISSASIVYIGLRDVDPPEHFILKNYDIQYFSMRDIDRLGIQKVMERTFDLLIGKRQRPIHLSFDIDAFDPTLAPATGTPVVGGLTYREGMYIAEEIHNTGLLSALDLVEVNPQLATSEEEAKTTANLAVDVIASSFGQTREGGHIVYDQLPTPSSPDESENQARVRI
Description: in vitro enzyme assay to detect the production of urea directly proportional to the activity of Arginase II. Note: in the data most compounds retested in dose-response had high values. The note with it: 33.3 µM. It is filed as functional.

Experiment [6] addresses T3, Proteasome subunit beta (Trypanosoma cruzi) (UniProt O96673).
T3 sequence (whole entry): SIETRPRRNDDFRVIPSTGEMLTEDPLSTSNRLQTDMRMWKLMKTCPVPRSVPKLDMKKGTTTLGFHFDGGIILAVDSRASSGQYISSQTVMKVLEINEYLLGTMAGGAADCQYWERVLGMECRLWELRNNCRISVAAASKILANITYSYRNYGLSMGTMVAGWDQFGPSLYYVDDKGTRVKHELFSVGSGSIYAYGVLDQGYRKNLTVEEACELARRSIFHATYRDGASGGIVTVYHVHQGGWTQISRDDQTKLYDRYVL
Description: Trypanosoma cruzi proteasome chymotrypsin-like activity (TcProtChymo) assay. Note: in the data most compounds retested in dose-response had high values. The settings on record: 9.37 µM. The experiment is classed as functional.

The species named for another experiment is Homo sapiens. Description: To identify inhibition of the IFN signalling (Jak-Stat) pathway via expression of an eGFP reporter gene under the control of an IFN-stimulated response element (ISRE) containing MxA promoter. It is filed as functional. The note with it: 30 µM.
Experiment [7] deals with T4, Tyrosyl-tRNA synthetase, putative (Trypanosoma cruzi (strain CL Brener)) (UniProt Q4DSP6).
T4 sequence (whole entry): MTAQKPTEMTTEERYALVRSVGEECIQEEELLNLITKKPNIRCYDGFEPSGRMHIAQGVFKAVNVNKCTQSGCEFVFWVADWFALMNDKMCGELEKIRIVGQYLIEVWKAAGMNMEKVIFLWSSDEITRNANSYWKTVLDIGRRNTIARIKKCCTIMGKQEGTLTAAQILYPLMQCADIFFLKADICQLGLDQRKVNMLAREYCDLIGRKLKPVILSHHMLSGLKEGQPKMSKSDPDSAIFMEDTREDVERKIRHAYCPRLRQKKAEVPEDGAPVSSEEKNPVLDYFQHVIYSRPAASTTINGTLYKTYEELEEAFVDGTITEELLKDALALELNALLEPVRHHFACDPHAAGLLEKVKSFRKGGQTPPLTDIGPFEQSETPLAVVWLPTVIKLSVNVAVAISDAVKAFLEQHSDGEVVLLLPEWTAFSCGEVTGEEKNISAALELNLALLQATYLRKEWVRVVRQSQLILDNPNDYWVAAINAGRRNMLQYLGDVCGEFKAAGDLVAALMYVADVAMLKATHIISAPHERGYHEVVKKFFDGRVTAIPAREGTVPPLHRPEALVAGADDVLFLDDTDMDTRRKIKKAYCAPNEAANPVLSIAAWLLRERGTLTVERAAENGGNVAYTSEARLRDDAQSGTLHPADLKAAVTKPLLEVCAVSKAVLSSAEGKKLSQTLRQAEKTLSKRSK
Nature of the experiment: Trypanosoma cruzi tyrosyl tRNA synthetase (TcYRS) _High Tyrosine SOP. Note: in the data most compounds retested in dose-response had high values. It is filed as functional. The note with it: 30 µM.

The target in experiment [8] is T4, Tyrosyl-tRNA synthetase, putative (Trypanosoma cruzi (strain CL Brener)). Description: Trypanosoma cruzi tyrosyl tRNA synthetase (TcYRS) SOP. It is filed as functional. The note with it: 30 µM.
Experiment [9] has as its target Chromo domain-containing protein 1 (Saccharomyces cerevisiae (strain ATCC 204508 / S288c) (Baker's yeast)) (UniProt P32657). Nature of the experiment: ScCHD-1 Enzyme Inhibition Assay. Note: in the data most compounds retested in dose-response had high values. The settings on record: 30 µM. The experiment is classed as functional.

For some of these results: Potency and affinity values are given separately.

Sequence of Chromo domain-containing protein 1 (Saccharomyces cerevisiae (strain ATCC 204508 / S288c) (Baker's yeast)) (P32657 whole entry, the tested form may be a part): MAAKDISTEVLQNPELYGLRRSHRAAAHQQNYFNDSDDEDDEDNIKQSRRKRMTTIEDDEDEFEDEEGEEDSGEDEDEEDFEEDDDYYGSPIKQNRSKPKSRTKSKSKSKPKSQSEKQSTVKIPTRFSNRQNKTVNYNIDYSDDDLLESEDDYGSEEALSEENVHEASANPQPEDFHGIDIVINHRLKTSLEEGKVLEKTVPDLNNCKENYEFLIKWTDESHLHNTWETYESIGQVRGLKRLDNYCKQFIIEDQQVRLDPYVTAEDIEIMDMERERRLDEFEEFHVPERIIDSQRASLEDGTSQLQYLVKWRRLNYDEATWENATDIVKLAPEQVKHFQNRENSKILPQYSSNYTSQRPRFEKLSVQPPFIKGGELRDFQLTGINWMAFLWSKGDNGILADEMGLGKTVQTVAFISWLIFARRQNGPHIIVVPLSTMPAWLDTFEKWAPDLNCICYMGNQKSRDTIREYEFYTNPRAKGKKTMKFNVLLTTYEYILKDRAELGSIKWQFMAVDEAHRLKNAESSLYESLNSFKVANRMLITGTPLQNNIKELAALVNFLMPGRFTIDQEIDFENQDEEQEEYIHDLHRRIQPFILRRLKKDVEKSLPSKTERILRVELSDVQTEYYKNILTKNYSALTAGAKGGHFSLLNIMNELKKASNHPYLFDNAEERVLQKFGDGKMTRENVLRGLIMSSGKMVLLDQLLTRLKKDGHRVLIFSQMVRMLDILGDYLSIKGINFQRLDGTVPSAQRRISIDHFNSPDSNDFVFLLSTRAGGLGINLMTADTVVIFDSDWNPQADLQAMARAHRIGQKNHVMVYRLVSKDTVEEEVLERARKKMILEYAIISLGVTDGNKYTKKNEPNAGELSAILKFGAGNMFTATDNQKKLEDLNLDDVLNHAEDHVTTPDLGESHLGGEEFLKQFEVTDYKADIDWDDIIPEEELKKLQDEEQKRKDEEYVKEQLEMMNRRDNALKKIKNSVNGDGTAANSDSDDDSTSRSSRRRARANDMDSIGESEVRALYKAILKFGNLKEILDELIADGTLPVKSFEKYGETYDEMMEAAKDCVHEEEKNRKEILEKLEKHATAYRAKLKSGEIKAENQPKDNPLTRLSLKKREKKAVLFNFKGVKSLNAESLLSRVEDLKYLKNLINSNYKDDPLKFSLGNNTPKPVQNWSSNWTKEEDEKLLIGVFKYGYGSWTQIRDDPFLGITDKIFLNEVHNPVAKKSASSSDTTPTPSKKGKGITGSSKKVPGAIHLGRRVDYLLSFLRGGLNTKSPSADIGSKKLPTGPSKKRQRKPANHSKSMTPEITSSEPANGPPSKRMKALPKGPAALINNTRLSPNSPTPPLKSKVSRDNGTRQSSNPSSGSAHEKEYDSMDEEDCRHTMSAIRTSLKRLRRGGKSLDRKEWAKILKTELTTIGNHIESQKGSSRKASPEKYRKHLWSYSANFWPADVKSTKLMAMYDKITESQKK

As for `COCCN1C[C@@H]2CCCO[C@@H]2[C@H](NC(=O)c2cnccn2)C1`, the Percent Effect in experiment [1] was -1.67%; in experiment [2], 8%; in [3], 1.63%; in experiment [4] it was 1.69%; in the experiment on Trypanosoma cruzi it was -2.32%; in experiment [5], -45.3%. Also, the Percent Effect in [6] was 3.59%; in the experiment filed under Homo sapiens it was -4.03%; in experiment [7], 5.21%; in experiment [8], -12.5%; in experiment [9], -7.48%.

Regarding `Cc1ccc(CN2CCCC23CCN(S(=O)(=O)c2ccccc2)C3)o1` (stereo unspecified), the Percent Effect in experiment [1] is -3.52%; in experiment [2], 8.11%; in [3] it was 0.79%; in [4], -6.47%; in the experiment on Trypanosoma cruzi, 2.25%; in experiment [5], 1.59%. Besides, the Percent Effect is 18.6% in [6]; 6.15% in the experiment listed under Homo sapiens; 9.73% in [7]; 17.9% in [8]; 2.48% in experiment [9].

On to `CC(NC(=O)c1nc(=O)[nH][nH]1)c1ccc(OCC2CC2)c(F)c1` (stereo unspecified), for which the Percent Effect in experiment [1] was -5.77%; in experiment [2], 10.5%; in experiment [3], -0.945%; in experiment [4], -1.85%; in the experiment with Trypanosoma cruzi, 4.58%; in experiment [5], -3.55%. The Percent Effect is 4.7% in experiment [6]; 4.1% in the experiment listed under Homo sapiens; 5.32% in [7]; 10.4% in [8]; -13.1% in experiment [9].

For the compound `CCN(CC)C1CCN(C(=O)NCc2c(C)noc2C)CC1`, the Percent Effect in experiment [1] was -3.56%; in experiment [2], 5.48%; in [3], -3.43%; in experiment [4], 2.27%; in the experiment with Trypanosoma cruzi it was 0.198%; in [5] it was -3.59%. Further, the Percent Effect in experiment [6] is 10.9%; in the experiment filed under Homo sapiens it was -3.14%; in [7], 7.29%; in [8], 13.6%; in experiment [9], -1.04%.

For the compound `Cc1ccccc1CNc1nc(O)cc(C2CC(=O)N(C)C2)n1` (stereo unspecified), the Percent Effect in experiment [1] was 3.9%; in [2], 6.76%; in [3], 3.36%; in experiment [4], -2.99%; in the experiment with Trypanosoma cruzi, -44.5%; in experiment [5] it was 4.87%. The Percent Effect in experiment [6] is 13.1%; in the experiment filed under Homo sapiens, 8.17%; in [7] it was 2.15%; in experiment [8], 9.09%; in experiment [9], -10.8%.

As to `Cc1ccc2cnn(CCC(=O)Nc3c(C)nn(C)c3C)c2c1`, the Percent Effect in [1] is -3.51%; in experiment [2], 5.2%; in [3] it was 2.92%; in experiment [4] it was 2.18%; with Trypanosoma cruzi, -4.03%; in [5] it was -4.14%. The Percent Effect in experiment [6] is 5.16%; in the experiment listed under Homo sapiens it was -0.975%; in [7], 2.15%; in [8], 8.64%; in [9], -0.912%.

Take `CCn1c(C)nnc1CN(C)C1CCN(CCn2cccn2)C1` (stereo unspecified): the Percent Effect in [1] is -1.14%; in experiment [2], 15.6%; in experiment [3] it was 0.0585%; in experiment [4], -11.5%; in the experiment with Trypanosoma cruzi, -0.686%; in experiment [5], -1.05%. The Percent Effect in experiment [6] is 17.9%; in the experiment filed under Homo sapiens, 20.6%; in [7], 14.3%; in experiment [8], 23.5%; in experiment [9], -17.4%.

Turning to `CN(Cc1nnc2n1CCC2)C(=O)Cc1ccc2c(c1)OCCO2`, the Percent Effect in experiment [1] was -1.44%; in experiment [2] it was 13.5%; in experiment [3], -8.06%; in experiment [4] it was -5.38%; with Trypanosoma cruzi, 4.25%; in [5], -5.21%. Also, the Percent Effect in experiment [6] is 13.7%; in the experiment listed under Homo sapiens, 10.6%; in experiment [7] it was 4.43%; in experiment [8] it was 18.5%; in [9] it was -8.36%.

As to `CCN1CC2(CC1=O)CN(Cc1ccco1)CCN(C(=O)N(C)C)C2` (stereo unspecified), the Percent Effect in [1] was -0.643%; in experiment [2], 2.74%; in [3], 1.96%; in [4], 9.02%; with Trypanosoma cruzi, -1.39%; in experiment [5] it was 4.39%. Moreover, the Percent Effect in experiment [6] is 6.59%; in the experiment listed under Homo sapiens, -2.04%; in experiment [7], 5.21%; in experiment [8], 11.1%; in [9] it was 0.322%.

`CN(Cc1ccsc1)C(=O)Nc1cccnc1N1CCCC1`: the Percent Effect in experiment [1] is -9.81%; in [2], 7.89%; in experiment [3], -31.4%; in [4], -9.07%; in the experiment on Trypanosoma cruzi, -7.38%; in experiment [5], 0.719%. Further, the Percent Effect in [6] was 2.62%; in the experiment listed under Homo sapiens it was 6.49%; in [7] it was -1.48%; in experiment [8], 3.7%; in experiment [9], -2.06%.

In the case of `Fc1cnc(N2C[C@H]3CCC[C@@]3(COc3ccccn3)C2)nc1`, the Percent Effect in experiment [1] is -1.64%; in experiment [2], 1.33%; in experiment [3], 6.16%; in [4] it was 4.78%; in the experiment on Trypanosoma cruzi, -3.93%; in [5], -1.94%. For the same compound, the Percent Effect in [6] is 10.5%; in the experiment listed under Homo sapiens, -10.5%; in [7], 5.29%; in [8], 2.56%; in [9] it was -5.06%.
